Compounds without any hit were thinned out: in the full panel of roughly 83,000, 20% have a hit.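 Results are percent growth after 48 hours of single-concentration exposure. 100 means growth as in untreated cells, lower positive values show inhibition; negative values down to -100 show cell death.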 Activity calls are given as the source filed them. The calls were made as follows: active = growth percent below 10; inactive = the rest.
Key:
Assay in all cases: NCI-60 one-dose screen, 48 h (100 = growth as untreated, 0 = no growth, -100 = all killed)
Details in all cases: 10 µM unless noted
[1] = tested on: NCI-H23 lung
[2] = tested on: NCI-H226 lung
[3] = tested on: NCI-H322M lung
[4] = tested on: HOP-62 NSCLC
[5] = tested on: NCI-H460 lung
[6] = tested on: HOP-92 NSCLC
[7] = tested on: NCI-H522 lung
[8] = tested on: A549/ATCC NSCLC
[9] = tested on: COLO 205 colon
[10] = tested on: DU-145 prostate
[11] = tested on: K-562 leukemia
[12] = tested on: MALME-3M melanoma
[13] = tested on: MDA-MB-231 breast
[14] = tested on: RXF 393 renal
[15] = tested on: SF-268 CNS
[16] = tested on: SF-539 CNS
[17] = tested on: UACC-257 melanoma
[18] = tested on: M14 melanoma
[19] = tested on: 786-0 renal
[20] = tested on: SF-295 CNS

Measured: growth

CC(C)CC1C(=O)N2CCC[C@H]2C2(O)O[C@](NC(=O)C3C=C4c5cccc6[nH]c(Br)c(c56)C[C@H]4N(C)C3)(C(C)C)C(=O)N12 (some centres undefined)
inactive: [1] 71.1% | [2] 59.5% | [3] 71.8% | [4] 82.7% | [5] 57.2% | [6] 66.1% | [7] 53.5% | [8] 37.9% | [9] 47.9% | [10] 83.6% | [11] 34.5% | [12] 74.7% | [13] 46.3% | [14] 36.8% | [15] 55.8% | [16] 73.6% | [17] 51% | [18] 66.3%

CN1CCN=C1c1ccc(NC(=O)c2ccc(C(=O)Nc3ccc(C4=NCCN4C)cc3)cc2)cc1
inactive: [1] 90.2% | [2] 98.6% | [3] 92.2% | [4] 97.8% | [5] 91% | [6] 82.5% | [7] 87% | [8] 101% | [19] 101% | [9] 99.6% | [10] 119% | [12] 80.6% | [13] 103% | [15] 111% | [20] 92.9% | [16] 94.1% | [18] 95.9%

COc1cc(-c2ccc3c(c2)NC(=O)/C3=C\c2ccc[nH]2)ccc1O
inactive: [1] 12.1% | [2] 39.6% | [3] 30.3% | [4] 27.8% | [6] 57.8% | [19] 14.8% | [9] 25.2% | [10] 17.8% | [12] 66.4% | [13] 66.4% | [14] 17.8% | [15] 31.1% | [17] 39.3% | [18] 34.1%
active: [5] 7.55% | [7] 6.78% | [11] 5.55% | [20] -19.6% | [16] 0.982%

CC1(C)CC[C@]2(C(=O)Nc3ccccn3)CC[C@]3(C)C(=CC[C@@H]4[C@@]5(C)C/C(=C/c6cccnc6)C(=O)C(C)(C)[C@@H]5CC[C@]43C)[C@H]2C1
inactive: [1] 35.9% | [2] 47.8% | [3] 79.1% | [4] 54.7% | [5] 10.6% | [6] 57.7% | [7] 30.5% | [19] 43.2% | [10] 53.2% | [11] 18.7% | [12] 48.3% | [13] 73.2% | [14] 33.3% | [15] 53.5% | [20] 38.1% | [16] 51.6% | [17] 26.2% | [18] 35.6%
active: [9] 4.76%

Oc1ccccc1-c1nnc(CNc2ccc(Cl)cc2)o1
active: [5] 7.25%
inactive: [1] 34.8% | [2] 30.1% | [3] 32% | [4] 25.7% | [6] 52.5% | [7] 25.9% | [19] 36.7% | [9] 14.8% | [10] 35.5% | [11] 13.1% | [12] 44% | [13] 46.9% | [14] 37% | [15] 27.4% | [20] 40.6% | [16] 26.7% | [17] 12.4% | [18] 10.8%

c1ccc(CCNc2ncnc3[nH]ncc23)cc1
inactive: [1] 94.4% | [2] 89.4% | [3] 112% | [4] 89.7% | [6] 55.4% | [7] 85.5% | [8] 92.4% | [19] 96.4% | [9] 114% | [10] 109% | [11] 94.6% | [12] 114% | [13] 93.2% | [14] 93.2% | [15] 109% | [20] 102% | [16] 116% | [17] 96.5% | [18] 104%

CC1=C[C@H]2c3c(c(O)c(O)c4oc5c(C)cccc5c(=O)c34)[C@H](c3cc(O)c(O)c4oc5c(C)cccc5c(=O)c34)[C@H]2C(C)(C)C1
inactive: [3] 21.5% | [6] 20.9% | [8] 11.9% | [9] 16.3% | [10] 23.9% | [12] 18.9% | [13] 23.7% | [14] 21.5% | [17] 23.4% | [18] 13.7%
active: [1] -15.2% | [2] 0.242% | [4] 9.87% | [7] 3.27% | [19] -3.44% | [11] 2.97% | [15] -1.07% | [20] -32.4% | [16] -18.5%

CCOc1nc(-c2ccccc2)cc2c(O)c(C(=O)N/N=C/c3ccc(O)cc3O)[nH]c(=O)c12
active: [1] 3.35% | [6] -12.1% | [14] -35.2% | [17] -29.1%
inactive: [2] 26.4% | [3] 42.2% | [4] 27.1% | [5] 61.6% | [7] 10.8% | [19] 14.4% | [9] 15.9% | [10] 23.4% | [11] 31.5% | [13] 43.2% | [15] 16.3% | [20] 19.3% | [16] 16% | [18] 21.5%

Nc1nc2ccc3[nH]ncc3c2c2c1CCCC2
active: [1] -19% | [2] 6.29% | [3] 2.32% | [4] 2.81% | [6] -12.6% | [7] -1.98% | [8] 8.61% | [19] 6.18% | [9] -19% | [10] 6.94% | [11] 9.77% | [13] 4% | [14] -51.1% | [15] -9.66% | [16] -32.9% | [18] 1.67%
inactive: [12] 23% | [20] 17.1% | [17] 15.6%

C#CCOc1ccc2ncnc(N3CCN(C(=O)CCl)CC3)c2c1
inactive: [1] 93.3% [8.25 µM] | [3] 99.3% [8.25 µM] | [4] 85% [8.25 µM] | [6] 88.7% [8.25 µM] | [8] 100% [8.25 µM] | [19] 94.5% [8.25 µM] | [9] 96.1% [8.25 µM] | [10] 102% [8.25 µM] | [11] 18.9% [8.25 µM] | [12] 92.4% [8.25 µM] | [13] 95.7% [8.25 µM] | [14] 87.2% [8.25 µM] | [15] 68.7% [8.25 µM] | [20] 109% [8.25 µM] | [16] 91.4% [8.25 µM] | [17] 90.8% [8.25 µM] | [18] 61.7% [8.25 µM]
active: [2] -15.9% [8.25 µM] | [7] -59.5% [8.25 µM]

C#CCOc1ccc2ncnc(NCc3cccc(NC(=O)CCl)c3)c2c1
inactive: [1] 36.6% [8.25 µM] | [2] 25.3% [8.25 µM] | [3] 82.3% [8.25 µM] | [6] 54.4% [8.25 µM] | [8] 50.4% [8.25 µM] | [19] 39.2% [8.25 µM] | [9] 54% [8.25 µM] | [10] 77.9% [8.25 µM] | [11] 11.7% [8.25 µM] | [12] 57.4% [8.25 µM] | [13] 45.3% [8.25 µM] | [14] 42.3% [8.25 µM] | [15] 41.9% [8.25 µM] | [20] 93.9% [8.25 µM] | [16] 49.5% [8.25 µM] | [17] 63.8% [8.25 µM] | [18] 51.3% [8.25 µM]
active: [4] 0.209% [8.25 µM] | [7] -62.8% [8.25 µM]

COc1ccc(/C=C\c2cc(OC)c(OC)c(OC)c2)cc1OCC(=O)Nc1ccc2nc(C)sc2c1
active: [7] -2.14%
inactive: [1] 37.6% | [2] 24.8% | [3] 69.9% | [4] 44.4% | [6] 52% | [8] 30.5% | [19] 79.6% | [9] 75% | [10] 64.6% | [11] 18.4% | [12] 42.2% | [13] 37.1% | [14] 70.3% | [15] 52.1% | [16] 57.1% | [17] 58.5% | [18] 25.9%

CCCn1c(=O)[nH]c(N)c([C@H]2c3ccccc3Oc3[nH]c(=O)n(CCC)c(=O)c32)c1=O
inactive: [1] 86.2% | [2] 102% | [3] 85.4% | [4] 90.8% | [6] 102% | [7] 20.7% | [8] 84.8% | [19] 82.7% | [9] 86.4% | [10] 75.1% | [11] 52.6% | [12] 78.4% | [13] 81.8% | [14] 98.2% | [15] 94.4% | [20] 88.1% | [16] 100% | [17] 76.3% | [18] 83.8%

CCN1CCN(c2nc(NCCCNc3ccnc4cc(Cl)ccc34)c3ccccc3n2)CC1
active: [7] -21.5% | [9] -22.9% | [12] -73.5% | [13] -10.8% | [14] 5.38% | [16] -74.4% | [17] -82.8% | [18] -87%
inactive: [1] 64.3% | [2] 60.4% | [3] 45.4% | [4] 32.4% | [6] 64.9% | [8] 18.8% | [19] 30.7% | [10] 39.5% | [15] 55.1% | [20] 22.7%

CCc1nnc(CNc2ccc(Cl)cc2)o1
inactive: [1] 105% | [2] 93.2% | [3] 92% | [4] 111% | [6] 102% | [7] 89.9% | [8] 94.4% | [19] 97.4% | [9] 106% | [10] 108% | [11] 86.3% | [12] 95.6% | [13] 94.4% | [14] 113% | [15] 96.4% | [20] 102% | [16] 97% | [17] 103% | [18] 95.1%

— PubChem BioAssay (NCI)
